An excerpt weighted towards active compounds, which were near 6.2% of everything screened.
Marburg entry inh – Marburg virus entry inhibition. Marburg virus pseudotyped entry inhibition, cell reporter. Potency, µM (highest dose often 37.8 µM), inactives show at the top dose activity change, negative = inhibition, most hits filed as inhibitors. 1.8% of 300,000 active; calls by dose curve; tested in HEK293 cells; also: potency is read from the fitted curve at half-maximal effect
LASV entry inh – inhibitors of Lassa virus binding or cell entry | 1.2% of 300,000 active | Lassa virus pseudotype entry inhibition, cell reporter | Potency, µM (series often up to 37.9 µM), for the others: at the top dose activity change, negative = inhibition, actives largely listed as inhibitors | AID 540256; calls by dose curve; tested in HEK293 cells; also: potency is read from the fitted curve at half-maximal effect; nearly all actives have a fitted effect of over 50% in size
HCMV antiviral – human cytomegalovirus inhibition; HFF cells, HCMV-luciferase reporter, 72 h; active compounds read low; activity change, negative = inhibition, % at 57.5 µM; 4.5% of 410,000 active; AID 1259415; in the data active = activity change below about -60%; inconclusive = no clear call, values can overlap the other calls; inactive = above about -39%
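Steps: HFFs plated, 16 h 37C; compounds added; HCMV-luciferase added to MOI 1 PFU/cell; 72 h 37C; OneGlo reagent, 5 min room temperature; luminescence read, normalized to controls.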
FMDV inh – blocks foot and mouth disease virus; FMDV antiviral cell-based qHTS; Potency, µM (series often up to 57.9 µM), without a hit: top-dose activity change, negative = inhibition, usual class: inhibitors; 1.2% of 410,000 active; calls by dose curve; tested in HEK293T cells; also: read-out not given here; potency is read from the fitted curve at half-maximal effect; nearly all actives have a fitted effect of over 45% in size
* = called active by the depositor; u = inconclusive; x = not tested or not shown; + = active, no number; ! = not confirmed by another sample; [ ] = dose if it differs, or a comment. % is scaled to controls: 0 for no effect and ±100 for the full control effect.

SMILES	Marburg entry inh	LASV entry inh	HCMV antiviral	FMDV inh
COc1ccccc1-c1cc(C(F)(F)F)nc(S(=O)(=O)CCCC(=O)Nc2cc(OC)c(OC)c(OC)c2)n1	u	u	-2	19%
Brc1ccc(-c2csc(/N=C/N3CCCC3)n2)cc1	8.9µM*	u	-23	-22%
O=C(OCc1ccc(Br)cc1)c1cc([N+](=O)[O-])ccc1N1CCOCC1	x	x	-30	0%
O=C(CSC1=NCCS1)Nc1ccnc2ccccc12	-29%	-21%	-73*	x
Cc1nc2ccc(S(=O)(=O)c3ccc4nc(C)[nH]c4c3)cc2[nH]1	-14%	14%	-1	6%
CCCn1c(=N)n(CC(O)COc2ccc(C)cc2)c2ccccc21 (centres undefined)	u	u	-6	u
Cc1ccc(S(=O)(=O)N2CCN(Cc3cccnc3)CC2)cc1	x	x	29	0%
CCc1nc2c(OCc3ccc(Cl)cc3Cl)cccn2c1N(C=O)Cc1ccc(OC)cc1	x	x	0	-9%
COc1ccc(Cl)cc1NC(=O)C1CCN(S(=O)(=O)c2ccc3c(c2)CC(C)N3C(C)=O)CC1 (centres undefined)	x	-8%[46.1 µM]	-63*	u
CCOc1cc(C(=O)N(Cc2nc(-c3ccc(C)cc3)no2)C(C)C)cc(OCC)c1OCC	-6%[46.1 µM]	24%[46.1 µM]	-83*	u
O=C(CSc1nc(Nc2ccc(F)cc2)c2ccccc2n1)c1ccc(F)cc1	x	-31%[46.1 µM]	30	-23%
Cc1ccc(-c2nc(N)nc(N)n2)c(C)c1	x	x	-95*	-3%
O=C(CNC(=O)c1cccc(F)c1)N/N=C/c1cccc([N+](=O)[O-])c1	-1%	-1%	-13	14%
COc1ccc(N/N=C(/N=Nc2nc(C)cc(=O)[nH]2)c2ccccc2)cc1	4.5µM*	5µM*	-89*	-8%
COc1ccccc1CNC(=O)C1CC(c2ccccc2C(F)(F)F)=NO1 (centres undefined)	x	x	-4	5%
Cc1ccc(S(=O)(=O)NCCc2csc(-c3cccc(F)c3)n2)cc1	x	-1%[46.1 µM]	-24	-3%
COc1ccc(CNC(=O)COc2ccc(S(=O)(=O)N3CCCCC3)cc2)cc1	2%	-13%	8	-5%
CCCN(CCC)S(=O)(=O)c1ccc(C(=O)Nc2cccc(-c3nc4ccccc4[nH]3)c2)cc1	x	u	-88*	u
CCOC(=O)N1CCN(C(=O)c2ccc(OCC)cc2)CC1	21%[46.1 µM]	-26%	-15	12%
CCN(CC)CCNC(=O)CCc1n[nH]c(=O)c2ccccc12	5%	-1%	-9	10%
COC[C@H]1OC(=O)c2coc3c2[C@@]1(C)C1=C(C3=O)C2CCC(=O)[C@@]2(C)C[C@H]1OC(C)=O (some centres undefined)	0.045µM*!	u	x	u
C/C(N)=C(/C#N)C(=O)COC(=O)Cc1coc2ccc3ccccc3c12	u	-7%	-68*	5%
O=C(c1ccco1)N1CCN(c2nc(C(F)(F)F)nc3c2nnn3Cc2ccccc2)CC1	u	u	-76*	14µM*
COc1ccc(S(=O)(=O)N2CCN(C(=O)c3cc(-c4ccc(Br)cc4)n[nH]3)CC2)cc1OC	u	10µM*	-72*!	u
O=C(N/N=C/c1ccc(Sc2nc3ccccc3[nH]2)o1)c1ccncc1	21%	u	u	-21%
SMILES	Marburg entry inh	LASV entry inh	HCMV antiviral	FMDV inh
CC(C)NC(=O)c1cnc(N2CCN(Cc3cccc(F)c3)C2=O)s1	x	x	-19	x
CCOC(=O)c1ccc(NC(=O)Cn2nc(SC)c(S(=O)(=O)c3ccc(Cl)cc3)c2N)cc1	u	u	-104*	u
O=C(Nc1cc(C(F)(F)F)ccc1Cl)C(Sc1cccc[n+]1[O-])c1ccccc1 (centres undefined)	u	2%	-2	-12%
COc1ccc(S(=O)(=O)N2CCOCC2)cc1NC(=O)CSc1nnc(C2CC2)n1C1CC1	x	x	-18	-2%
CCOc1ccc(NC(=O)c2cc(SC)ccc2Cl)cc1	u	0%	u	-18%
O=C(c1ccco1)C(O)c1ccco1 (centres undefined)	x	x	-62*	-4%
Cc1ccc(C)c(N2CCN(C(=O)CCCOc3cc(=O)n(C)c4ccccc34)CC2)c1	u	u	56	25µM*
O=C(CN1C(=O)c2cccc3cccc1c23)Nc1ccc(S(=O)(=O)Nc2nccs2)cc1	9%	-7%	1	34%
CCOC(=O)Cc1nn(Cc2nc(-c3ccc(C#N)cc3)cs2)c(=O)c2ccccc12	u	u	u	18µM*
COc1ccc(Cn2ccc3nc(C)c(C(=O)NCc4ccc(C)cc4)cc3c2=O)cc1	x	-9%[46.1 µM]	-3	u
CCOc1cc(/C=N/NC(=O)c2ccccc2OCc2ccc(F)cc2)ccc1O	x	x	-82*	u
COc1cc(/C=N/Nc2ccccn2)cc(OC)c1O	u	7.9µM*	21	23%
Cc1ccc(-n2nc3ccc(N)cc3n2)cc1	u	11µM*	63	11%
COc1ccc(NC(=O)COc2ccccc2C(=O)NCC(c2ccccc2)N(C)C)cc1Cl (centres undefined)	u	11µM*	5	-19%
COc1cc(OC)c(OC)cc1CNC(=O)c1cccc(S(=O)(=O)N2CCc3ccccc3C2)c1	u	u	u	11µM*
CN1CCC(N(C)C(=O)c2ccc(Cl)c(S(=O)(=O)N3CCCCC3)c2)CC1	x	x	-12	-10%
CCCCC(=O)N/N=C/c1ccc(-c2ccc([N+](=O)[O-])cc2)o1	-31%[46.1 µM]	-10%	u	-13%
COc1cc(NC(=O)c2ccccc2)c(OC)cc1Cl	0%	0%	127	0%
CCN(CC)C(=O)COc1ccc(/C(C)=N/NC(=O)c2ccccc2-n2cccc2)cc1	-1%	-13%	50	-16%
O=C1NC(=O)C(CCc2ccncc2)(C2CCCCC2)C(=O)N1	5%	8%	-19	-17%
CCc1cccc(NC(=O)CCC(=O)N2CCSc3ccccc32)c1	x	-5%[46.1 µM]	-66*!	-27%
CCOc1ccc(OCC(O)CNC2CCN(Cc3ccccc3)CC2)cc1 (centres undefined)	1.6µM*	6.3µM*	-64*	-17%
O=C1c2ccccc2NC(c2ccc(Br)s2)N1O (centres undefined)	x	x	-75*	3%
CC(/C=N/NC(=O)c1n[nH]c2c1CCC2)=C\c1ccccc1	u	u	-88*	25%
O=[N+]([O-])c1cc(S(=O)(=O)N2CCCC2)ccc1O	u	7%	16	-10%
SMILES	Marburg entry inh	LASV entry inh	HCMV antiviral	FMDV inh
NS(=O)(=O)c1ccc(CNc2ncnc3sccc23)cc1	2%[46.1 µM]	-1%	4	-27%
COc1cc2cc(CN(CCc3ccccc3C)C(=S)NCCCN3CCOCC3)c(=O)[nH]c2cc1OC	x	x	-64*	-16%
CCOC(=O)c1cccc(NC(=O)CSc2ncc3c(n2)-c2ccccc2N(C)S3(=O)=O)c1	x	4%[46.1 µM]	17	-15%
COc1ccc(-c2cc(C)no2)cc1S(=O)(=O)N1CCN(c2ccc([N+](=O)[O-])cc2)CC1	x	x	+	-25%
Cc1cc(Cl)ccc1NC(=S)N1CCN(C(=O)c2ccco2)CC1	-1%	-13%	-7	4%
c1ccc2c(c1)OCC(CNc1ncnc3sccc13)O2 (centres undefined)	u	-31%	-63*	u
Cc1cnc(C(=O)Nc2ccc(C(=O)N(C)C3CCCCC3)cc2)cn1	6%	x	x	x
COc1cc(NC(=O)c2cc(C)no2)cc(OC)c1OC	4%[46.1 µM]	15%[46.1 µM]	117	-9%

Screening data deposited in PubChem by National Center for Advancing Translational Sciences (NCATS).
